Only some compounds are listed: those with a hit (about 2.5% of all), similar ones and a draw of the others.
Cruzain inh Det: qHTS Assay for Promiscuous and Specific Inhibitors of Cruzain (with detergent) | Potency, µM, without a hit: max response, negative = inhibition, hits mostly inhibitors | AID 1478, 2009 | hit rate 0.43% among 200,000 | purified cruzain, Z-FR-AMC fluorescence, 0.01% Triton | Cruzipain (Trypanosoma cruzi), P25779;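 also: plate controls were neutral wells for no effect and buffer without enzyme for full effect; nearly all actives have a fitted effect of over 40% in size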
Target sequence (P25779 123-467 limits assumed): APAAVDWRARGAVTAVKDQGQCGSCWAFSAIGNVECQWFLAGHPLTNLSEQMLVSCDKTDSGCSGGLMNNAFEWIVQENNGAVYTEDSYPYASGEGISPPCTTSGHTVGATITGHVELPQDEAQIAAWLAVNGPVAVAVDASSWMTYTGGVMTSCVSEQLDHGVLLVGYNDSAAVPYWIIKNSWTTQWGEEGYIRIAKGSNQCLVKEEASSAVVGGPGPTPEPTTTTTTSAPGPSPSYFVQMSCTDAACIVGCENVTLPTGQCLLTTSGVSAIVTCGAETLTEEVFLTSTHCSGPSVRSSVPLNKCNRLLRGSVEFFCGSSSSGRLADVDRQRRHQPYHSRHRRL
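Detergent-containing arm of a paired screen for aggregation-based inhibition: 0.01% Triton X-100 present. Cruzain at 1.5 nM cleaved 2 uM Z-FR-AMC at pH 5.5 with 5 mM DTT; AMC fluorescence gain over 60 s measured activity.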
Cruzain inh noDet: qHTS Assay for Promiscuous and Specific Inhibitors of Cruzain (without detergent); Cruzipain (Trypanosoma cruzi), P25779; purified cruzain, Z-FR-AMC fluorescence, no detergent; Potency, µM, inactives show max response, negative = inhibition, usual class: inhibitors; hit rate 2.3% among 200,000;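 also: plate controls were enzyme without inhibitor for no effect and buffer without enzyme for full effect; nearly all actives have a fitted effect of over 40% in size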
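Purified cruzain at 1.5 nM, pre-incubated 15 min with compound at room temperature in 100 mM sodium acetate pH 5.5, 5 mM DTT, 0.00005% Triton X-100. Reaction started with 2 uM Z-FR-AMC; AMC fluorescence increase over 60 s gives rate.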
The depositor's hits bear a star. Calls follow the shape of the dose curve; as a rule, active = well fitted curve in the direction sought with a large enough effect; inconclusive = small, poorly fitted or top-dose-only effect, or another doubt; inactive = no such curve, though single readings can be large; an effect the other way counts as inactive or inconclusive. Potency is read from the fitted curve at half-maximal effect.

How did O=C1CSC(=S)N1/N=C/C=C/c1ccccc1 do in these assays?
Cruzain inh Det: inconclusive; Cruzain inh noDet: 31.6µM*

Results for CCCCC/C=C\C/C=C\C/C=C\CCCCC(=O)NC(C)C(=O)O (stereo unspecified) ?
Cruzain inh Det: -1.6%; Cruzain inh noDet: 4.6%

How did O=C(COc1ccc(F)cc1)NCc1ccc2c(c1)CCN2C(=O)c1ccccc1 do in these assays?
Cruzain inh Det: -0.9%; Cruzain inh noDet: 21.1%

Results for CCOC(=O)c1c(C)oc2ncnc(N3CCN(c4cccc(Cl)c4)CC3)c12 ?
Cruzain inh Det: 0.0%; Cruzain inh noDet: 2.2%

Results for CCOC(=O)c1c(-c2ccccc2)oc2ccc(NS(=O)(=O)c3ccccc3)cc12 ?
Cruzain inh Det: -6.6%; Cruzain inh noDet: -26.3%

What do the screens show for `Cc1ccc(C2CCN(C(=O)c3cnn(-c4ccc(C)c(C)c4)c3C3CCN(C(=O)OC(C)(C)C)CC3)C2)cc1` (stereo unspecified)?
Cruzain inh Det: -2.0%; Cruzain inh noDet: -16.2%

How did NCCNS(=O)(=O)c1ccc(N)cc1 do in these assays?
Cruzain inh Det: 0.1%; Cruzain inh noDet: -6.9%

How did O=C(CSc1nnc(-c2ccc(F)cc2)o1)c1ccc2c(c1)OCCO2 do in these assays?
Cruzain inh Det: 1.8%; Cruzain inh noDet: 12.6µM*

What do the screens show for `Cc1ccc(N2C(=O)[C@@H]3[C@H](C2=O)[C@H]2C=C(C(=O)c4ccccc4)C=CN2[C@@H]3C(=O)c2ccc(Cl)cc2)cc1`?
Cruzain inh Det: -0.5%; Cruzain inh noDet: 3.16µM*

What do the screens show for `Cc1cccc(CC(=O)NC2CC(=O)N(c3cccc(F)c3)C2)c1` (stereo unspecified)?
Cruzain inh Det: 1.1%; Cruzain inh noDet: 12.6%

What do the screens show for `COc1ccc(NC(=O)CSc2ccc3c4c(cccc24)C(=O)c2ccccc2-3)cc1`?
Cruzain inh Det: 4.0%; Cruzain inh noDet: 12.6µM*

What do the screens show for `COc1ccc2nc(-n3c(C)ccc3C)sc2c1`?
Cruzain inh Det: 2.7%; Cruzain inh noDet: -19.0%

Results for CC(C)(C)OC(=O)N[C@@H](Cc1ccccc1)c1nnc(SCC(=O)c2ccc(Cl)cc2)o1 ?
Cruzain inh Det: -0.3%; Cruzain inh noDet: inconclusive

Results for COc1cc(OC)cc(C(=O)NC(=S)Nc2cc3oc4ccccc4c3cc2OC)c1 ?
Cruzain inh Det: -4.6%; Cruzain inh noDet: 3.98µM*

Results for Cc1nn(-c2ccccc2)c(OC(=O)c2ccc(F)cc2)c1S(=O)(=O)c1ccccc1 ?
Cruzain inh Det: -0.2%; Cruzain inh noDet: -1.6%

How did O=C(Cc1ccc(F)cc1)N1CCC(c2nc3c(nnn3Cc3ccc(Cl)cc3)c(=O)[nH]2)CC1 do in these assays?
Cruzain inh Det: -7.5%; Cruzain inh noDet: inconclusive

How did O=C(CNC(=O)c1ccc(F)cc1)OCc1cc(=O)n2ccsc2n1 do in these assays?
Cruzain inh Det: -6.6%; Cruzain inh noDet: -0.2%

Results for O=C(CCc1ccccc1)NC(NC(=S)Nc1ccc(Br)cc1)C(Cl)(Cl)Cl (stereo unspecified) ?
Cruzain inh Det: 3.7%; Cruzain inh noDet: 10µM*

Results for CCOC(=O)Cn1nc(-c2ccccc2)nc1-c1ccccc1 ?
Cruzain inh Det: -3.2%; Cruzain inh noDet: 3.8%

What do the screens show for `CCOc1ccc(NC(=O)/C(C#N)=C/c2ccc(N3CCCC3)c(C)c2)cc1`?
Cruzain inh Det: -7.0%; Cruzain inh noDet: 10µM*

How did CC(=O)O[C@@H]1CC(C)=C2[C@H]1[C@H](C)CC[C@H]2/C=C(\C)C(=O)O do in these assays?
Cruzain inh Det: 6.2%; Cruzain inh noDet: -0.6%

Results for CNC(=O)COc1ccc(NC(=O)CCn2nc(-c3ccc(C)cc3)c3ccccc3c2=O)cc1 ?
Cruzain inh Det: -2.9%; Cruzain inh noDet: 23.7%

Results for COc1ccc(C2CC(=O)Nc3c2c(=O)[nH]c2nc4ccccc4n32)cc1 (stereo unspecified) ?
Cruzain inh Det: -0.8%; Cruzain inh noDet: 10.2%

How did CCCCNC(=O)CSc1nc2ccccc2nc1Cc1ccccc1 do in these assays?
Cruzain inh Det: 0.3%; Cruzain inh noDet: 4.5%

How did O=C1CS(=O)(=O)C2(C(=O)Nc3ccccc32)N1c1cccc(Cl)c1 (stereo unspecified) do in these assays?
Cruzain inh Det: -3.2%; Cruzain inh noDet: -24.8%

What do the screens show for `C=CCn1c(SCC(=O)Nc2ccccc2)nc2scc(-c3cccs3)c2c1=O`?
Cruzain inh Det: -6.1%; Cruzain inh noDet: 25.1µM*

How did CCCCCCN(CCCCCC)C(=O)Cc1c(-c2ccc(F)cc2)[nH]c2ccccc12 do in these assays?
Cruzain inh Det: -9.0%; Cruzain inh noDet: 31.6µM*

How did Nc1ccc2nn(-c3cccc4ccccc34)nc2c1 do in these assays?
Cruzain inh Det: -3.1%; Cruzain inh noDet: inconclusive

What do the screens show for `Cc1c(C(=O)NCc2ccc3c(c2)OCO3)oc2ccc(S(=O)(=O)N3CCCCC3)cc12`?
Cruzain inh Det: 3.0%; Cruzain inh noDet: inconclusive

How did O=C(Nc1nc2n(n1)C(c1ccc(F)cc1)C=C(c1ccccc1)N2)c1cccc([N+](=O)[O-])c1 (stereo unspecified) do in these assays?
Cruzain inh Det: 3.9%; Cruzain inh noDet: 5.3%

Bioassay records from PubChem BioAssay.
